Assay [1] is described as follows: APR_HepG2_CellCycleArrest_24hr: Apredica 24-hour HepG2 Assay for Cell Cycle Arrest (AID 2282905).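 Also: cell cycle arrest scored as ratio of 2N to 4N nuclear DNA content.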 The note with it: imaging, actives raise or lower the signal. The gist of the method:
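Cell cycle arrest is scored from nuclear DNA content measured by high-content imaging of Hoechst 33342-stained HepG2 cells following 24-hour treatment at ten concentrations up to 200 uM, with DMSO as baseline.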

A short description of assay [2]: APR_HepG2_NuclearSize_24hr: Apredica 24-hour HepG2 Assay for Nuclear Size (AID 2282907). To be noted: high-content imaging, actives raise or lower the signal. The gist of the method:
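Compounds in DMSO (final 0.5%) were added to human HepG2 hepatoma cells at ten concentrations up to 200 uM for 24 hr. Fixed nuclei were stained with Hoechst 33342, and nuclear diameter was quantified from automated images.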

A short description of assay [3]: APR_HepG2_CellLoss_24hr: Apredica 24-hour HepG2 Assay for Cell Loss (AID 2282908).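 As to AC50: fit in both directions so a hit may be cell loss or gain.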 To be noted: high-content imaging. The gist of the method:
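Cell number is quantified by fluorescence imaging of Hoechst 33342-stained nuclei following dosing at 0.39–200 uM in 0.5% DMSO. Curves are fitted in both directions from the DMSO baseline.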

Assay [4] is described as follows: APR_HepG2_MicrotubuleCSK_24hr: Apredica 24-hour HepG2 Assay for Microtubule CSK Stabilty (AID 2282909). The note with it: HepG2 microtubule cytoskeleton imaging, actives raise or lower the signal. The gist of the method:
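Steps: dose HepG2 for 24 h (0.39–200 uM, 0.5% DMSO); fix 30 min in 3.7% formaldehyde at room temperature; permeabilize; stain alpha-tubulin 60 min; image microtubule cytoskeleton at 20x. Signal change fitted in both directions relative to DMSO.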

Assay [5] can be described thus: APR_HepG2_MitoticArrest_24hr: Apredica 24-hour HepG2 Assay for Mitotic Arrest (AID 2282910). To be noted: high-content imaging, actives raise or lower the signal. The gist of the method:
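HepG2 human liver cells were exposed to compounds at 0.39–200 uM (10 concentrations, duplicate) in 0.5% v/v DMSO for 24 hr, then fixed and immunostained for phospho-histone H3 with Hoechst 33342. Mitotic arrest came from HCS fluorescent imaging, fitted bidirectionally against DMSO.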

The nature of assay [6]: APR_HepG2_MitoMembPot_24hr: Apredica 24-hour HepG2 Assay for Mitochondrial Membrane Potential (AID 2282911). The note with it: imaging, actives raise or lower the signal. The gist of the method: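 Human hepatoma HepG2 cultures received ten compound concentrations up to 200 uM for 24 hr. Membrane-potential dye signal, captured by automated fluorescence microscopy, was scored for gain or loss against DMSO controls.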

A short description of assay [7]: APR_HepG2_MitoMass_24hr: Apredica 24-hour HepG2 Assay for Mitochondrial Mass (AID 2282912). To be noted: high-content imaging, actives raise or lower the signal. The gist of the method:
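The liver line HepG2 was dosed in duplicate across a 0.39–200 uM series, with final DMSO held at 0.5% v/v, and harvested at 24 hr. High-content imaging measured mitochondrial dye staining.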

A short description of assay [8]: APR_HepG2_p53Act_24hr: Apredica 24-hour HepG2 Assay for p53 Activation (AID 2282913).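 Also: p53 protein immunofluorescence averaged per cell in HepG2 with Hoechst nuclei.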 The note with it: high-content imaging, actives raise or lower the signal. The gist of the method: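 Automated fluorescence imaging quantifies p53 immunostaining in HepG2 cells after a 24 hr exposure (0.39–200 uM, duplicate, 0.5% DMSO). Nuclei are located by Hoechst 33342 staining.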

Assay [9] is described as follows: APR_HepG2_CellCycleArrest_72hr: Apredica 72-hour HepG2 Assay for Cell Cycle Arrest (AID 2282914). To be noted: high-content imaging, actives raise or lower the signal. The gist of the method: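 Cell cycle arrest in HepG2 was scored from nuclear DNA content after 72 hr compound treatment (0.39–200 uM). Activity, either gain or loss, was fitted against the DMSO baseline.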

Assay [10] in a line: APR_HepG2_P-H2AX_72hr: Apredica 72-hour HepG2 Assay for H2AX Phosphorylation (AID 2282916).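 Also: phospho-histone H2A.x immunostain intensity per cell marking DNA damage.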 To be noted: imaging, actives raise or lower the signal. The gist of the method: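 Following 72 hr treatment with 0.39–200 uM compound, HepG2 cells were formaldehyde-fixed, permeabilized and stained for phospho-H2A.x; signal was measured by high-content imaging and fitted bidirectionally against DMSO controls.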

Assay [11] is described as follows: APR_HepG2_MicrotubuleCSK_72hr: Apredica 72-hour HepG2 Assay for Microtubule CSK Stabilty (AID 2282919). The note with it: HepG2 microtubule cytoskeleton, high-content imaging, actives raise or lower the signal. The gist of the method:
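HepG2 human liver cells were dosed for 72 h at ten concentrations from 0.39 to 200 uM in duplicate (0.5% v/v DMSO final). Fixed, permeabilized cells were immunostained for alpha-tubulin (Cy5) with a Hoechst counterstain and imaged at 20x.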

Assay [12] in a line: APR_HepG2_P-H2AX_24hr: Apredica 24-hour HepG2 Assay for H2AX Phosphorylation (AID 2282920). The note with it: high-content imaging, actives raise or lower the signal. The gist of the method:
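Signal comes from a FITC-labeled secondary detecting phospho-histone H2A.x in fixed HepG2 cells, quantified by automated imaging at 20x. Dosing ran 24 hr across 0.39–200 uM with 0.5% v/v DMSO.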

Assay [13] is described as follows: APR_HepG2_StressKinase_72hr: Apredica 72-hour HepG2 Assay for Stress Kinase (AID 2282921). To be noted: HepG2 stress kinase (phospho-c-Jun) imaging, actives raise or lower the signal. The gist of the method: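 Fluorescence intensity of Cy3-tagged anti-phospho-c-Jun antibody, quantified per cell from Hoechst-defined nuclei across six images per well, served as the read-out following 72 h exposure (0.39–200 uM, 0.5% v/v DMSO).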

Assay [14] is described as follows: APR_HepG2_StressKinase_24hr: Apredica 24-hour HepG2 Assay for Stress Kinase (AID 2282922). The note with it: HepG2 stress kinase (phospho-c-Jun) imaging, actives raise or lower the signal. The gist of the method: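 HepG2 cells exposed 24 hr to compound at 0.39–200 uM (10 concentrations, duplicate), 0.5% v/v DMSO final. Fixed in 3.7% formaldehyde, permeabilized with Triton X-100, immunolabeled for phospho-c-Jun with Hoechst 33342; HCS fluorescence imaging, bidirectional fit versus DMSO.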

The nature of assay [15]: APR_HepG2_p53Act_72hr: Apredica 72-hour HepG2 Assay for p53 Activation (AID 2282923).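 Also: average cellular p53 protein immunofluorescence intensity in HepG2 cells.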 To be noted: high-content imaging, actives raise or lower the signal. The gist of the method: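 HepG2 monolayers receive test compounds in duplicate at ten concentrations (0.39 through 200 uM) for 72 hr. They are then formaldehyde-fixed, antibody-labelled for p53, Hoechst-stained and imaged, with activity fitted bidirectionally versus DMSO.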

Assay [16] can be described thus: APR_HepG2_MitoMass_72hr: Apredica 72-hour HepG2 Assay for Mitochondrial Mass (AID 2282924).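 Also: MitoTracker Red CMXRos stain intensity per cell imaged as mitochondrial mass.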 The note with it: high-content imaging, actives raise or lower the signal. The gist of the method:
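HepG2 cells were exposed for 72 hr to compounds at 0.39–200 uM (ten concentrations, duplicate, 0.5% v/v DMSO final). Live cells were stained with 250 nM MitoTracker Red CMXRos for 30 min, then fixed in 3.7% formaldehyde and imaged by HCS fluorescence.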

The nature of assay [17]: APR_HepG2_NuclearSize_72hr: Apredica 72-hour HepG2 Assay for Nuclear Size (AID 2282925). The note with it: high-content imaging, actives raise or lower the signal. The gist of the method:
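HepG2 cells were exposed to compounds at ten concentrations from 0.39 to 200 uM (duplicate, 0.5% DMSO final) for 72 hr. After fixation in 3.7% formaldehyde, nuclei were stained with Hoechst 33342 (2 ug/mL) and imaged at 20x.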

A short description of assay [18]: APR_HepG2_MitoMembPot_72hr: Apredica 72-hour HepG2 Assay for Mitochondrial Membrane Potential (AID 2282917). To be noted: imaging, actives raise or lower the signal. The gist of the method:
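HepG2 cells exposed 72 h to compounds at 0.39–200 uM (0.5% v/v DMSO, duplicates); MitoTracker Red CMXRos 250 nM loaded 30 min before 3.7% formaldehyde fixation, imaged by HCS fluorescence. Bidirectional fit versus DMSO.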

The nature of assay [19]: APR_HepG2_CellLoss_72hr: Apredica 72-hour HepG2 Assay for Cell Loss (AID 2282915). To be noted: high-content imaging. The gist of the method: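 HepG2 cells were exposed for 72 hr to compounds at 0.39–200 uM (ten concentrations, duplicate) in 0.5% v/v final DMSO. Nuclei were stained with Hoechst 33342 after 3.7% formaldehyde fixation, imaged at 20x, and counted; fits bidirectional versus DMSO.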

A short description of assay [20]: APR_HepG2_MitoticArrest_72hr: Apredica 72-hour HepG2 Assay for Mitotic Arrest (AID 2282918). The note with it: high-content imaging, actives raise or lower the signal. The gist of the method:
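Mitotic arrest in HepG2 is scored from phospho-histone H3 staining after 72 hr dosing across 0.39–200 uM, with DMSO at 0.5% v/v. Nuclei are identified by Hoechst 33342 and fluorescence intensity is quantified per cell.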

Activity calls are given as the source filed them. The calls were made as follows: active = hit-call score of the fitted dose curve at least 0.9, where 1 is the maximum; inactive = score below 0.9.

In the case of `CNS(=O)(=O)c1cc(C(=O)N2CCC(CCN3C4CCC3CC(n3c(C)nc5ccccc53)C4)(c3cccc(F)c3)CC2)c(Cl)cc1F` (stereo unspecified), the compound was classed as inactive in assay [1], in assay [2], in assay [6], in assay [13], in [15] and in [16]. Further, the outcome in [17] was inactive. Further, the AC50 in assay [3] was 62.9 µM (active); in [4], 52 µM (active); in [5], 40.9 µM (active); in assay [7] it was 62.7 µM (active); in assay [8] it was 72.7 µM (active); in [9] it was 78.9 µM (active). For the same compound, the AC50 in assay [10] was 11.1 µM (active); in [11], 65.2 µM (active); in assay [12] it was 52.9 µM (active); in [14] it was 54.4 µM (active).

With `CCNc1ccccc1`, the outcome in assay [1], in assay [2], in assay [3], in assay [4], in assay [5] and in [6] was inactive. Further, the compound was classed as inactive in assay [7], in assay [8], in assay [9], in [10], in assay [18] and in [11]. Besides, the result in assay [12], in assay [13], in assay [14], in assay [15], in [16] and in [17] was inactive.

Consider `COC(=O)CC(=O)OC`, for which the result in [1], in [2], in assay [3], in assay [4], in assay [6] and in assay [7] was inactive. The result in [8], in assay [9], in assay [19], in assay [10], in assay [18] and in assay [11] was inactive. Further, the compound was called inactive in assay [12], in [13], in [14], in [15] and in assay [16].

For the compound `CC[C@H](C)C(=O)O[C@H]1C[C@@H](C)C=C2C=C[C@H](C)[C@H](CC[C@@H]3C[C@@H](O)CC(=O)O3)[C@H]21`, the call in [1], in assay [2], in assay [4], in assay [8], in assay [9] and in [11] was inactive. For the same compound, the result in [13] and in assay [14] was inactive. The AC50 in [3] is 82 µM (active); in assay [6] it was 48.8 µM (active); in assay [7], 5.52 µM (active); in assay [19], 31.1 µM (active); in [10], 5.29 µM (active); in assay [20], 4.53 µM (active). The AC50 in assay [12] is 2.46 µM (active); in assay [15] it was 3.64 µM (active); in assay [16], 131 µM (active).

`C1=CCCC=CCCC=CCC1`: the result in assay [1], in assay [2], in assay [3], in assay [4], in assay [5] and in assay [6] was inactive. In addition, the outcome in assay [7], in [8], in assay [9], in assay [10], in assay [18] and in assay [11] was inactive. Also, the result in [12], in [13], in assay [14], in assay [15] and in assay [16] was inactive.

Regarding `Cn1c(=O)c2c(ncn2C)n(C)c1=O`, the compound was called inactive in [1], in assay [2], in assay [3], in [4], in assay [5] and in assay [6]. For the same compound, the outcome in assay [7], in [8], in assay [9], in assay [10], in [20] and in [11] was inactive. Further, the compound was called inactive in assay [12], in assay [13], in assay [14], in assay [15] and in assay [16].

Take `CCOCCOCCOCCO`: the result in assay [1], in [2], in assay [3], in assay [4], in assay [5] and in assay [6] was inactive. Besides, the compound was classed as inactive in assay [7], in assay [8], in [9], in [10], in [11] and in assay [12]. The result in [13], in assay [14], in [15] and in assay [16] was inactive.

On to `CC(C)=CCCC(C)=CC=O`, for which the outcome in assay [1], in assay [2], in [3], in [4], in [5] and in assay [6] was inactive. Moreover, the outcome in assay [7], in assay [8], in [9], in [10], in [20] and in assay [11] was inactive. Moreover, the compound was classed as inactive in assay [12], in assay [13], in assay [14], in assay [15] and in [16].

The record behind these values is PubChem BioAssay (EPA / NIEHS).
